# Measurements as given in PubChem BioAssay.
# The source made the active and inactive calls.
# Key:
# [1] = molecular target: Albumin (Bos taurus) (UniProt P02769); test: bovine serum albumin binders on microarray, profiling panel, artefact control for SMM control protein annotation, biochemical, small-molecule microarray, Alexa647 label, 635/667 nm fluorescence (AID 1118); conditions: BSA-A647 binding, fluorescence 635 nm, higher = more signal;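 note: score merges 667 nm emission intensity and signal-to-noise per printed compound spot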
# [2] = small-molecule microarray binders of probe aXIP, primary screen, biochemical, NeuroSMM set, 635/667 nm fluorescence (AID 1119); conditions: higher = more signal, called active from +8 up or from −8 down;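 note: probe is the protein aXip251-270 applied at 1 µg/mL to compound-printed slides; binding of probe to printed compounds measured as 667 nm fluorescence plus signal to noise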
# [3] = small-molecule binders of probe aNOTCH3, primary screen, biochemical, small-molecule microarray, 635/667 nm fluorescence (AID 1120); conditions: higher = more signal;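 note: probe is a biotin-tagged antibody raised against NOTCH3 rather than NOTCH3 protein; score merges spot fluorescence near 667 nm with spot signal to noise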
# [4] = small-molecule binders of probe aNOTCH2, primary screen, biochemical, small-molecule microarray, 635/667 nm fluorescence (AID 1121); conditions: higher = more signal;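 note: score merges feature fluorescence read at 667 nm with its signal to noise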
# [5] = molecular target: Carbonic anhydrase 2 (Homo sapiens) (UniProt P00918); test: CAII small-molecule binders, profiling panel, biochemical, small-molecule microarray, Alexa647-labelled CAII (AID 1122); conditions: CAII-A647 binding fluorescence, higher = more signal
# [6] = COS7 lysate on small-molecule microarray, probe aHis, 635 nm (AID 1123); conditions: COS7 cell lysate, fluorescence, higher = more signal;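 note: z-score combines 667nm fluorescence intensity with signal-to-noise per printed compound spot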
# [7] = compound binding in COS7 lysate, probe aLAP1, primary screen, cell lysate, small-molecule microarray (AID 1124); conditions: probe aLAP1, fluorescence, higher = more signal;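 note: lysate comes from COS7 cells expressing LAP1 and is applied at 0.3 µg/mL; score merges spot fluorescence near 667 nm with signal-to-noise over triplicate slides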
# [8] = test system: Sam68 (KHDRBS1); test: Sam68 small-molecule binders, primary screen, biochemical, small-molecule microarray, 635 nm fluorescence (AID 1125); conditions: small-molecule microarray binding, higher = more signal;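 note: score merges 667 nm channel intensity with signal to noise over triplicate slides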
# [9] = test system: Chordin-like protein 2 (CHRDL2); test: CHRDL2 small-molecule binders, primary screen, biochemical, small-molecule microarray, 635 nm fluorescence (AID 1126); conditions: small-molecule microarray binding, fluorescence 635 nm; higher = more signal;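 note: printed compound slides probed with Chrdl2 protein at 4 µg/mL for 1 h at 4 C; score merges 667 nm emission intensity with signal to noise over three replicate slides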
# [10] = molecular target: Concanavalin-A (Canavalia ensiformis) (UniProt P02866); test: ConA small-molecule binders, primary screen, artefact control for SMM control protein annotation, biochemical, small-molecule microarray, Alexa647 label, 635 nm (AID 1127); conditions: ConA-A647 binding fluorescence, higher = more signal;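 note: z combines 667 nm emission intensity with signal-to-noise across three replicate slides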
# [11] = anti-His antibody binders, primary screen, artefact control for SMM control protein annotation, biochemical, small-molecule microarray, 635 nm fluorescence (AID 1128); conditions: anti-His Alexa647 antibody binding, higher = more signal;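 note: score merges feature fluorescence with signal-to-noise for each printed compound spot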
# [12] = test system: Human papillomavirus type 1a E7 protein (residues 1-88); test: HPV1a E7 small-molecule binders, primary screen, biochemical, small-molecule microarray, residues 1-88, 635 nm (AID 1129); conditions: small-molecule microarray binding, fluorescence 635 nm; higher = more signal
# [13] = molecular target: Focal adhesion kinase 1 (Homo sapiens) (UniProt Q05397); test: small-molecule microarray binders of FAK, primary screen, biochemical, 635/667 nm fluorescence, BSA, DTT (AID 1130); conditions: PTK2 binding, 635 nm fluorescence, higher = more signal;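 note: composite of spot emission at 667 nm and signal to noise over triplicate slides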
# [14] = test system: Fibrinogen (Alexa647-labelled); test: fibrinogen binders on compound microarrays, profiling panel, artefact control for SMM control-protein annotation, biochemical, small-molecule microarray, 635/667 nm fluorescence (AID 1131); conditions: fibrinogen-A647 binding fluorescence, higher = more signal;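 note: z-score merges 667 nm fluorescence with per-spot signal-to-noise over triplicate slides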
# [15] = molecular target: Follistatin (Homo sapiens) (UniProt P19883); test: follistatin binders on small-molecule microarrays, primary screen, biochemical, small-molecule microarray, 635/667 nm fluorescence (AID 1132); conditions: FST binding, 635 nm fluorescence, higher = more signal
# [16] = molecular target: Fibroblast growth factor 2 (Homo sapiens) (UniProt P09038); test: FGF2 binders on small-molecule microarrays, primary screen, biochemical, small-molecule microarray, 635/667 nm fluorescence (AID 1133); conditions: small-molecule microarray binding, FGF2, fluorescence 635/667; higher = more signal
# [17] = mitochondrial membrane potential change in A549 cells, profiling panel, cell-based, JC-1 fluorescence, basal, 24 h, 100 nL (AID 1138); conditions: higher = more signal;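 note: A549 lung adenocarcinoma cells under basal conditions with no added stimulus; test concentration not given here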
# [18] = test system: Lefty1; test: Lefty1 binders on small-molecule microarrays, primary screen, biochemical, small-molecule microarray, 635/667 nm fluorescence (AID 1139); conditions: small-molecule microarray binding, fluorescence 635/667; higher = more signal
# [19] = test system: wheat germ agglutinin (Triticum aestivum), Alexa647-labelled; test: wheat germ agglutinin binders on compound microarrays, profiling panel, artefact control for SMM control-protein annotation, biochemical, small-molecule microarray, 635/667 nm fluorescence (AID 1140); conditions: WGA-A647 binding, 635 nm fluorescence, higher = more signal;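 note: score merges 667 nm feature emission with signal to noise over triplicate slides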
# [20] = molecular target: Luciferin 4-monooxygenase (Photinus pyralis) (UniProt P08659); test: firefly luciferase enzyme inhibitors, primary screen, biochemical, luminescence, purified enzyme, 2006 set (AID 1141); conditions: SteadyGlo luminescence, 30 min, higher = more signal, called active from +8 up or from −8 down;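 note: cell-free assay with purified firefly luciferase at 100 ng per well in PBS; test concentration not given here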
# Chain of Luciferin 4-monooxygenase (Photinus pyralis) (P08659 whole entry, looked up): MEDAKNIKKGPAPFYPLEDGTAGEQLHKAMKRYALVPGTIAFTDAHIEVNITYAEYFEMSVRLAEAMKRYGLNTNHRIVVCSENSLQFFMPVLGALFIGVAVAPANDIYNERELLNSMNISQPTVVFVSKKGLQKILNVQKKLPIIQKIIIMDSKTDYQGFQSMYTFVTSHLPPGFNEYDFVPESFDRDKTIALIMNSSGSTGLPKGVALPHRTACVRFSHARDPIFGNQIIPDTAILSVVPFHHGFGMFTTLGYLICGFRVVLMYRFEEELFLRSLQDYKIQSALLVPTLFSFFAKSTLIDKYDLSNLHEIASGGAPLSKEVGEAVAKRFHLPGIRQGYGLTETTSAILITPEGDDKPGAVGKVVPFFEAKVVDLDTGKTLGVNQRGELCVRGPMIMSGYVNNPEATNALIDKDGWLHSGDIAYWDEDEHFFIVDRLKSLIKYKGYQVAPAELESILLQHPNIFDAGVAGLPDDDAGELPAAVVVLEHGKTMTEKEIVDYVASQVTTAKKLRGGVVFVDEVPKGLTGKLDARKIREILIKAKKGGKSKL
# Chain of Focal adhesion kinase 1 (Homo sapiens) (Q05397 whole entry, looked up): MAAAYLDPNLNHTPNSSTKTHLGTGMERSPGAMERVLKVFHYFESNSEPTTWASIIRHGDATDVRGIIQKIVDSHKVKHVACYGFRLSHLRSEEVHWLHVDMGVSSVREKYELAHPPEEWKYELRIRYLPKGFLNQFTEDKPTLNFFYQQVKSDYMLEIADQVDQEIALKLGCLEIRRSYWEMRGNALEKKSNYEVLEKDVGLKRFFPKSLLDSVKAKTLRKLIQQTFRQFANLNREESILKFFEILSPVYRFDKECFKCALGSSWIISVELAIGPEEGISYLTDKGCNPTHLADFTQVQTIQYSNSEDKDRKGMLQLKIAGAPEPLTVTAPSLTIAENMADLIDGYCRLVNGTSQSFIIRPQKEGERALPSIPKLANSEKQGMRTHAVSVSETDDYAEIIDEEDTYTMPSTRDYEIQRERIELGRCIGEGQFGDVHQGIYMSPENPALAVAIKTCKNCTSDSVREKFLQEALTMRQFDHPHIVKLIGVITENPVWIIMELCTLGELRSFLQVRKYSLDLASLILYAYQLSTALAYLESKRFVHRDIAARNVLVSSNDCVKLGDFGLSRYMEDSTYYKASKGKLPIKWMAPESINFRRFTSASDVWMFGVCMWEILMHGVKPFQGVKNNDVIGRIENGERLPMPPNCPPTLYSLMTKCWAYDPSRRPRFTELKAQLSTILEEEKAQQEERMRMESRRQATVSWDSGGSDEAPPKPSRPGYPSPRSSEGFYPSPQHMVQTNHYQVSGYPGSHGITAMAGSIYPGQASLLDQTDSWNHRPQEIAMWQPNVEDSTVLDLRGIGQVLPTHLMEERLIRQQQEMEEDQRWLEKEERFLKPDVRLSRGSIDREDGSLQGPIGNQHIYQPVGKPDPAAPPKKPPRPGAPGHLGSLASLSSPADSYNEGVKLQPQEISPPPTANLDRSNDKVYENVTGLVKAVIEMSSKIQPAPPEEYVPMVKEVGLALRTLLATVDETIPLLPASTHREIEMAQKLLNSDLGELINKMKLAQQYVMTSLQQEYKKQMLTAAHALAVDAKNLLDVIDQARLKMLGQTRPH
# Chain of Follistatin (Homo sapiens) (P19883 whole entry, looked up): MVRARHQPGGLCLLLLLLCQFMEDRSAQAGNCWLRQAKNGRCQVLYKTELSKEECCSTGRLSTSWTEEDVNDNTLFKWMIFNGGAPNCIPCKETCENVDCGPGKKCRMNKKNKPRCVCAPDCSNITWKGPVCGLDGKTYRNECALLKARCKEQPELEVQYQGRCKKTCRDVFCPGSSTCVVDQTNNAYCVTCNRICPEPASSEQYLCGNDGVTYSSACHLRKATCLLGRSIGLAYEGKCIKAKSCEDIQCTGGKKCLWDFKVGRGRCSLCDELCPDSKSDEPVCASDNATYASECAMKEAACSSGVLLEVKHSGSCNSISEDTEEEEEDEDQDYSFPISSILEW
# Chain of Albumin (Bos taurus) (P02769 whole entry, looked up): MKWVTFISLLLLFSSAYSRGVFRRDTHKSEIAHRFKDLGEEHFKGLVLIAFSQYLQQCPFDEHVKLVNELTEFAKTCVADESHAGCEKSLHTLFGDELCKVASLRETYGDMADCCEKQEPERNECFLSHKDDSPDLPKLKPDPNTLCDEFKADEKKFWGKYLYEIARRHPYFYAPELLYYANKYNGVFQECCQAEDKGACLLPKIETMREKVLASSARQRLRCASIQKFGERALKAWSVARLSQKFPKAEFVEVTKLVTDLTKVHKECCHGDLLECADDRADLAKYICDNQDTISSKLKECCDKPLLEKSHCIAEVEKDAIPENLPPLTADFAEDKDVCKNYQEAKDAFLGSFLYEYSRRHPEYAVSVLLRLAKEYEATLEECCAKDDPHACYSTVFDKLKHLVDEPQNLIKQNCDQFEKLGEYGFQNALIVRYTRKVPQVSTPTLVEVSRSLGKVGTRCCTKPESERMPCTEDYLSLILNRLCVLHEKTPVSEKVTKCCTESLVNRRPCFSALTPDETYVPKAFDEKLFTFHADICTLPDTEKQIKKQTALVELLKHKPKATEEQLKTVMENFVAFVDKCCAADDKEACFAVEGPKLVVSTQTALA
# Chain of Concanavalin-A (Canavalia ensiformis) (P02866 whole entry, looked up): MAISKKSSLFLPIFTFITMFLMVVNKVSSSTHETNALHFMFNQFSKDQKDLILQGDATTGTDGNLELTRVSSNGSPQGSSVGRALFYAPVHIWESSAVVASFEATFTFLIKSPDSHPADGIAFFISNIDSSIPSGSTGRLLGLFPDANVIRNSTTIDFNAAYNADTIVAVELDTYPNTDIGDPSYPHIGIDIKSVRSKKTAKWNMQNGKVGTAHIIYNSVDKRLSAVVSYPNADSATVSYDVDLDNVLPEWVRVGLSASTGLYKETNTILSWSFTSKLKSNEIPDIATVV
# Chain of Fibroblast growth factor 2 (Homo sapiens) (P09038 whole entry, looked up): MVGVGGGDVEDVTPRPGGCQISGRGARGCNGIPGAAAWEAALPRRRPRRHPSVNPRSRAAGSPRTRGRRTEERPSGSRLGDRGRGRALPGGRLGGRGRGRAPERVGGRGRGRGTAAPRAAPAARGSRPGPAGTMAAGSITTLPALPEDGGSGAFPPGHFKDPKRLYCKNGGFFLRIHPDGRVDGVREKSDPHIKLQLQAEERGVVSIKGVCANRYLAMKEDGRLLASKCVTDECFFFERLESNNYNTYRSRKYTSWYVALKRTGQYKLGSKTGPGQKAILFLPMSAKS
Compound,composite z-score [1],composite Z-score [2],composite z-score [3],composite z-score [4],composite z-score [5],composite z-score [6],composite z-score [7],composite z-score [8],composite z-score [9],composite z-score [10],composite z-score [11],composite z-score [12],composite z-score [13],composite z-score [14],composite z-score [15],composite z-score [16],z-score [17],composite z-score [18],composite z-score [19],z-score [20]
COc1ccc([C@H]2OC[C@@H]3C[C@@H](Cc4ccccc4)C(=O)N32)cc1,-0.127,0.584 (inactive),0.111,-0.164,0.796,0.39,-0.123,0.338,0.377,0.143,1.3,0.527,-0.181,-0.0072,0.62,0.91,1.25,1.08,0.208,0.0077 (inactive)
COc1ccccc1CN1C(=O)c2ccccc2[C@@]2(Cc3ccccc3N(CC(C)C)C2=O)[C@@H]1c1ccc(CO)cc1,-0.119,0.188 (inactive),-0.211,-0.143,-0.137,0.19,0.249,0.253,-0.238,0.277,-0.259,-0.827,-0.362,-0.705,-0.114,-0.556,0.379,-0.0355,-0.219,-0.35 (inactive)
COc1cc(NN2C(C(O)c3ccco3)C=CC3C(=O)N(c4ccccc4)C(=O)C32)cc(OC)c1OC (stereo not given),0.877,0.32 (inactive),-0.0328,-0.139,0.574,1.13,0.166,0.203,-0.776,0.498,0.284,1.06,0.21,-0.0129,0.363,-0.132,-0.16,0.199,0.0464,-2.51 (inactive)
CCOC(=O)C[C@H]1[C@H](OC(=O)c2ccc(C(=O)c3ccccc3)cc2)[C@@H](NC(=O)c2ccc3ccccc3n2)c2cc(OCCCO)ccc2N1C(=O)c1ccccc1,0.583,-0.12 (inactive),0.0488,-0.0646,0.249,0.994,0.545,1.29,-0.322,1.12,-0.0053,0.924,0.0305,0.807,0.559,0.674,0.332,1.63,0.761,0.393 (inactive)
O=C1c2ccccc2[C@](Cc2ccccc2I)(C(=O)NCCN2CCOCC2)[C@H](c2ccc(CO)cc2)N1C1CCCCC1,0.55,0.424 (inactive),0.323,-0.052,0.548,1.41,0.382,1.31,0.67,1.15,1.77,1.19,0.991,0.927,1.34,0.804,1.34,1.36,1.16,-0.147 (inactive)
CCCC=C(CCC)[C@@H](NC(=O)c1cccs1)c1ccc(C(F)(F)F)cc1,0.868,0.23 (inactive),0.224,-0.0027,0.173,0.0705,0.156,1.23,-0.595,0.79,0.51,1.23,-0.201,0.936,0.572,0.0183,0.627,0.735,0.83,-2.34 (inactive)
COc1ccc(-c2cc3c(c(-c4ccc(Oc5ccccc5)cc4)n2)[Si](C(C)C)(C(C)C)OC3)cn1,-0.344,-0.108 (inactive),-0.0311,-0.132,-0.163,0.0687,-0.232,-0.0667,-0.0581,0.478,0.0674,-0.221,0.158,-0.424,0.525,-0.224,-0.0734,0.278,-0.12,0.223 (inactive)
C=CC[C@@]1(C(=O)NCCN2CCOCC2)N=C(c2ccc(OCCCO)cc2)O[C@@H]1c1ccccc1N=[N+]=[N-],0.711,0.346 (inactive),-0.396,-0.109,0.716,1.62,0.232,0.176,0.703,-0.572,0.373,0.126,0.503,0.161,1.36,0.399,0.404,0.113,1.18,-5.94 (inactive)
COc1cc2c(cc1OC)CN(C(=O)[C@H]1[C@@H]3C(=O)O[C@@H](c4ccccc4)[C@@H](c4ccccc4)N3[C@@H](c3ccc(O)cc3)[C@]13C(=O)Nc1ccccc13)CC2,-0.134,2.52 (inactive),-0.0672,0.0481,0.402,2.34,0.399,1.07,0.139,0.777,1.65,1.19,0.81,0.253,0.354,0.39,-0.517,0.331,0.115,-0.204 (inactive)
CC(C)[Si]1(C(C)C)O[C@@H](c2ccccc2)c2cc(-c3ccc(-c4ccc(Cl)c(Cl)c4)o3)nc(-c3ccccc3)c21,0.473,-0.0194 (inactive),-0.0918,-0.133,0.233,0.308,0.0588,0.278,-0.432,0.989,2.46,0.361,-0.289,0.291,-0.139,0.0622,-0.133,-0.0995,0.533,-0.266 (inactive)
O=C1C2C=CC(C(O)c3cccc4ccccc34)N(Nc3ccccc3F)C2C(=O)N1c1ccccc1 (stereo not given),0.799,0.791 (inactive),0.614,0.0007,0.728,2.76,0.491,1.29,-0.539,1.09,1.22,1.25,0.792,1,0.829,-0.276,-0.968,0.345,1.4,1.24 (inactive)
